Screens as filed in PubChem.
ATXN2 expr inh: ATXN2 expression inhibition; actives 0.72% (n = 360,000); Potency, µM (titrated, usually from 57 µM), for the others: top-dose activity change, negative = inhibition, actives largely listed as inhibitors; AID 1745845; HEK-293 ATXN2-luciferase reporter, luminescence, 24 h; also: % is scaled to controls: 0 for no effect and ±100 for the full control effect; nearly all actives have a fitted effect of over 55% in size
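qHTS (up to 57 uM final) was run with 24 h compound exposure of reporter cells at 37 °C. Each well was multiplexed: SteadyGlo luminescence measured ATXN2-luciferase expression after a fluorogenic Gly-Phe-AFC viability readout (25 uM final).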
HT1080NT lethal: kills 2HG-producing HT-1080-NT fibrosarcoma cells | actives 1.6% (n = 360,000) | Potency, µM (series often up to 46.1 µM), inactives show at the highest dose activity, negative = less viability, hits mostly cytotoxic | HT-1080-NT fibrosarcoma viability, CellTiter-Glo ATP luminescence, 48 h;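 also: NT is the 2HG producing partner of a matched IDH1 knockdown line; 0% = DMSO-treated cells and -100% = media-only wells without cells; nearly all actives have a fitted effect of over 55% in size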
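HT-1080-NT fibrosarcoma cells (2HG-overproducing), 750 cells/well in RPMI with 5% FBS, dosed after 2 h and incubated 48 h at 37C. CellTiter-Glo luminescence normalized to DMSO and no-cell wells; concentration-response curves fitted and classed.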
KB-3-1 tox: kills parental KB-3-1 adenocarcinoma cells | KB-3-1 viability, CellTiter-Glo ATP luminescence, 72 h | Potency, µM (highest dose often 46.1 µM), usual class: cytotoxic | actives 1.4% (n = 400,000) | AID 1347075; also: % is scaled to controls: 0 for no effect and ±100 for the full control effect; nearly all actives have a fitted effect of over 60% in size
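Screening of KB-3-1 cells (DMEM, 10% FBS, phenol-red free) ran from lowest to highest compound concentration; after 72 h at 37 °C viability was read luminescently and curves fitted.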
HT1080 IDH1KD tx: toxicity to HT-1080 IDH1 knockdown cells (counter line); HT-1080 IDH1 knockdown viability, ATP luminescence, 48 h; Potency, µM (series often up to 46.1 µM), for the others: at the highest dose activity, negative = toxicity, hits mostly cytotoxic; actives 2% (n = 360,000); AID 686971;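 also: 0% = DMSO wells and -100% = cell-free medium wells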
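IDH1KD HT-1080 cells, 750/well, RPMI + 5% FBS; compound pinned after 2 h settling; 48 h, 37 °C; CellTiter-Glo luminescence; % activity normalised to DMSO and no-cell wells; curves fitted, classed by r2 and efficacy.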
KB-V1 MDR tox: kills drug-selected multidrug resistant KB-V1 cells; actives 3.4% (n = 400,000); Potency, µM (top dose mostly 46.1 µM), hits mostly cytotoxic; KB-V1 MDR cells viability, CellTiter-Glo, 72 h; AID 1347076; also: % is scaled to controls: 0 for no effect and ±100 for the full control effect; nearly all actives have a fitted effect of over 60% in size
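Drug-selected KB-V1 cells, grown in DMEM lacking phenol red with 10% FBS, receive compound titrations; after three days at 37 degrees C, surviving cell ATP is quantified by CellTiter-Glo luminescence and responses normalized and curve-fitted.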
S2 tox: viability counter-screen for ATXN expression inhibitors; S2 cells (HEK-293 line with an ATXN2-luciferase reporter) viability, CellTiter-Fluor protease fluorescence, 24 h; Potency, µM (doses to about 56.7 µM), usual class: cytotoxic; AID 651635; actives 0.49% (n = 400,000); also: nearly all actives have a fitted effect of over 40% in size
* hit, by the source's call; ! = repeats disagree. Rows were chosen to be rich in hits. Some 6.2% of all compounds tested hit in one or more screens of this group. Calls follow the shape of the dose curve; as a rule, active = well fitted curve in the direction sought with a large enough effect; inconclusive = small, poorly fitted or top-dose-only effect, or another doubt; inactive = no such curve, though single readings can be large; an effect the other way counts as inactive or inconclusive. Potency is read from the fitted curve at half-maximal effect.

How did Cc1cc(C)c(S(=O)(=O)N2CCCCC2CCNC(=O)C(=O)NCCN2CCOCC2)c(C)c1 (centres undefined) do in these assays?
ATXN2 expr inh: 2%; HT1080NT lethal: 4%; KB-3-1 tox: inactive; HT1080 IDH1KD tx: 6%; KB-V1 MDR tox: 3.3µM*; S2 tox: inactive

Results for COc1cccc(CCNc2ncnc3sc(C(=O)N4CCOCC4)c(C)c23)c1 ?
S2 tox: inactive

Results for Cc1ccc(C(=O)NCC#N)cc1 ?
HT1080NT lethal: 18%; KB-3-1 tox: inactive; HT1080 IDH1KD tx: -2%; KB-V1 MDR tox: inactive; S2 tox: inactive

Results for Cc1cc(C)c2nc(C(F)(F)F)nc(NCCCN3CCOCC3)c2c1 ?
ATXN2 expr inh: -23%; HT1080NT lethal: 18µM*; KB-3-1 tox: inconclusive; HT1080 IDH1KD tx: 16µM*; KB-V1 MDR tox: 3.7µM*; S2 tox: inactive

What do the screens show for `CCCC(CC)Sc1nc2c([nH]1)c(=S)n(C)c(=O)n2C` (centres undefined)?
ATXN2 expr inh: -28%; HT1080NT lethal: 4%; KB-3-1 tox: inconclusive; HT1080 IDH1KD tx: -12%; KB-V1 MDR tox: 3.7µM*; S2 tox: inactive

Results for O=C(Nc1ccc(Cl)cc1)Nc1cc([N+](=O)[O-])ccc1F ?
ATXN2 expr inh: -2%; HT1080NT lethal: 2%; KB-3-1 tox: inactive; HT1080 IDH1KD tx: 23%; KB-V1 MDR tox: inactive; S2 tox: inconclusive

What do the screens show for `COc1ccc(Cl)c(N2CCN(CCCNC(=O)Nc3ccc(C)cc3)CC2)c1`?
ATXN2 expr inh: -28%; HT1080NT lethal: inconclusive; KB-3-1 tox: 23µM*; HT1080 IDH1KD tx: inconclusive; KB-V1 MDR tox: inactive; S2 tox: inactive

Results for CCc1nc(SCC(=O)Nc2ccccc2OC)c2c(C)c(C)sc2n1 ?
ATXN2 expr inh: -22%; HT1080NT lethal: -5%; KB-3-1 tox: inactive; HT1080 IDH1KD tx: -20%; KB-V1 MDR tox: 9.2µM*; S2 tox: inactive

How did C(=C\c1ccccc1)/CSc1nnc(-c2ccncc2)n1Cc1ccco1 do in these assays?
ATXN2 expr inh: -5%; HT1080NT lethal: 0%; KB-3-1 tox: inactive; HT1080 IDH1KD tx: -1%; KB-V1 MDR tox: inactive; S2 tox: inactive

Results for COc1cc(NC(=O)CC(C)S(=O)(=O)c2cc3c4c(c2)CCN4C(=O)CC3)cc(OC)c1 (centres undefined) ?
ATXN2 expr inh: 6%; KB-3-1 tox: inactive; KB-V1 MDR tox: inconclusive; S2 tox: inactive

How did CCCCn1cnc2c(SCc3ccccc3)nc(N)nc21 do in these assays?
ATXN2 expr inh: 47%; HT1080NT lethal: -1%; KB-3-1 tox: inactive; HT1080 IDH1KD tx: -6%; KB-V1 MDR tox: inactive; S2 tox: inactive

How did Clc1ccc(C2=NCCn3nc4ccccc4c32)cc1 do in these assays?
ATXN2 expr inh: -4%; HT1080NT lethal: -15%; KB-3-1 tox: inconclusive; HT1080 IDH1KD tx: -1%; KB-V1 MDR tox: inconclusive; S2 tox: inactive

Results for CC(c1ccccc1)N1CCn2c(nc3cc(NC(=O)NC4CCCCC4)ccc32)C1 (centres undefined) ?
ATXN2 expr inh: -9%; HT1080NT lethal: 16µM*; KB-3-1 tox: inconclusive; HT1080 IDH1KD tx: inconclusive; KB-V1 MDR tox: inactive; S2 tox: inactive

Results for CC[C@H]1OC(=O)[C@H](C)[C@@H](O[C@H]2C[C@@](C)(OC)[C@@H](O)[C@H](C)O2)[C@H](C)[C@@H](O[C@@H]2O[C@@H](C)C[C@H](N(C)C)[C@@H]2O)[C@](C)(O)C[C@@H](C)C(=O)[C@H](C)[C@@H](O)[C@]1(C)O ?
ATXN2 expr inh: -1%

Results for CCC1=Nc2cc(C(=O)NCC3CCCO3)ccc2Sc2ccc(Cl)cc21 (centres undefined) ?
ATXN2 expr inh: -30%; HT1080NT lethal: inconclusive; KB-3-1 tox: 9.2µM*; HT1080 IDH1KD tx: 16µM*; KB-V1 MDR tox: inactive; S2 tox: inconclusive

What do the screens show for `CC1(C)Cc2c(C#N)c(N3CCN(C(=O)c4ccccc4)CC3)nc(Cc3ccccc3)c2CO1`?
ATXN2 expr inh: -2%; HT1080NT lethal: inconclusive; KB-3-1 tox: inconclusive; HT1080 IDH1KD tx: inconclusive; KB-V1 MDR tox: 18µM*; S2 tox: inactive

Results for CC(C)N(C(=O)[C@H]1C[C@H](CC(=O)NCCC2=CCCCC2)C(=O)N2CCc3c([nH]c4cc(-c5ccco5)ccc34)[C@]12C)C(C)C ?
ATXN2 expr inh: inconclusive; HT1080NT lethal: -27%; KB-3-1 tox: 23µM*; HT1080 IDH1KD tx: inconclusive; KB-V1 MDR tox: inconclusive; S2 tox: inconclusive

How did CC(C)CCCCCCCCCCCCC(=O)NCC(=O)NC1C(O)C(O)C(Nc2ncnc3nc[nH]c23)OC1C(O)CO (centres undefined) do in these assays?
ATXN2 expr inh: -66%; HT1080NT lethal: inconclusive; KB-3-1 tox: 0.18µM*; HT1080 IDH1KD tx: 0.16µM*; KB-V1 MDR tox: 0.16µM*; S2 tox: inactive

What do the screens show for `Cc1ccccc1C(=O)N(C)[C@H]1C[C@H]2c3[nH]c4ccccc4c3CCN2C[C@H]1[C@H](C)O`?
ATXN2 expr inh: 9%; HT1080NT lethal: -2%; KB-3-1 tox: inactive; HT1080 IDH1KD tx: 0%; KB-V1 MDR tox: inactive; S2 tox: inactive

How did O=C(Nc1ccc2ccccc2c1)c1ccccc1Cl do in these assays?
HT1080NT lethal: 5%; KB-3-1 tox: inactive; HT1080 IDH1KD tx: -5%; KB-V1 MDR tox: inactive; S2 tox: inactive

What do the screens show for `O=C(NC12CC3CC(CC(C3)C1)C2)N1CCN(c2nc(-c3ccccc3)cs2)CC1`?
ATXN2 expr inh: inconclusive; HT1080NT lethal: -2%; KB-3-1 tox: inactive; HT1080 IDH1KD tx: 0%; KB-V1 MDR tox: inactive; S2 tox: inconclusive

How did Cc1ccc(-c2noc(C3CCCN(C(=O)c4c(F)cccc4F)C3)n2)cc1 (centres undefined) do in these assays?
ATXN2 expr inh: 4%; HT1080NT lethal: -3%; KB-3-1 tox: inactive; HT1080 IDH1KD tx: -29%; KB-V1 MDR tox: 16µM*; S2 tox: inactive

What do the screens show for `COc1ccc(S(=O)(=O)Nc2cccc(Cl)c2)cc1OC`?
HT1080NT lethal: 3%; KB-3-1 tox: inactive; HT1080 IDH1KD tx: -1%; KB-V1 MDR tox: inactive

Results for O=C(NCc1ccccc1)Nc1nnc(-c2ccncc2)s1 ?
KB-3-1 tox: inactive; KB-V1 MDR tox: inactive

Results for O=C(Nc1ncc([N+](=O)[O-])s1)c1cccs1 ?
ATXN2 expr inh: 6%; HT1080NT lethal: 23µM*; KB-3-1 tox: inconclusive; HT1080 IDH1KD tx: 21µM*; KB-V1 MDR tox: 16µM*; S2 tox: inconclusive

How did Cc1cc(C)c(OCC(=O)N/N=C/c2ccc3c(c2)OCO3)c(C)c1 do in these assays?
ATXN2 expr inh: inconclusive; HT1080NT lethal: 18µM*; KB-3-1 tox: inconclusive; HT1080 IDH1KD tx: 13µM*; KB-V1 MDR tox: inactive; S2 tox: inactive

How did Cc1ccc2nc(-c3ccc(NC(=O)C(C)Sc4nncs4)cc3)sc2c1 (centres undefined) do in these assays?
HT1080NT lethal: inconclusive; KB-3-1 tox: inactive; HT1080 IDH1KD tx: -17%; KB-V1 MDR tox: 12µM*; S2 tox: inactive
